From PubChem BioAssay (Tox21) come the findings set out here.

Assay [1] in a line: cAMP Responsive Elements (CRE) small molecule antagonists, cell-based qHTS assay: qHTS cell viability counter screen (AID 2060913). Also: nearly all actives have a fitted effect of over 40% in size. A digest of the protocol:
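Steps: cells plated and held 18 hrs at 37 C/5% CO2; compounds and NKH477 (0.25 uM final) added; 3 hrs incubation; reporter substrate read; CellTiter-Glo added to measure cytotoxicity by luminescence.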
(In qHTS, concentration-response curves come from the screen itself.)

Assay [2] can be described thus: cAMP Responsive Elements (CRE) small molecule agonists, cell-based qHTS assay: qHTS cell viability counter screen (AID 2060914). Also: nearly all actives have a fitted effect of over 50% in size. Also: potency is read from the fitted curve at half-maximal effect. An outline of the steps: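 In the same wells as the reporter read, viability of CRE-bla HEK 293T cells was quantified by CellTiter-Glo luminescence after a 3 h compound exposure.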

Molecules are shown by their SMILES. Records with an inconclusive call do not appear. Entries that show only a call come without a potency. Activity calls are given as the source filed them. Calls follow the shape of the dose curve; as a rule, active = well fitted cell-killing curve with a large enough effect in the repeat runs; inconclusive = weak or mixed curves, or effect the other way; inactive = flat fitted curve, though single readings scatter.

As for `Oc1ccc(Cl)c(Cl)c1`, the Potency result in assay [1] and in assay [2] was “inactive” each time.

For `O=CNC(N1CCN(C(NC=O)C(Cl)(Cl)Cl)CC1)C(Cl)(Cl)Cl` (stereo not drawn), the Potency result in assay [1] and in assay [2] was “inactive” in each case.

As to `CC(C)CCCCCCOC(=O)c1ccccc1C(=O)OCCCCCCC(C)C`, the Potency entry in assay [1] and in assay [2] was “inactive” in each case.

For `CC1OC(C)OC(C)O1` (stereo not drawn), the Potency entry in assay [1] and in assay [2] was “inactive” throughout.

Turning to `CCCCC(C#N)(Cn1cncn1)c1ccc(Cl)cc1` (stereo not drawn), the Potency result in assay [1] and in assay [2] was “inactive” throughout.

Take `Oc1ccc(Cl)cc1Cc1ccccc1`: the Potency entry in assay [1] and in assay [2] was “inactive” in each case.

Regarding `c1ccc2sc(SNC3CCCCC3)nc2c1`, the Potency result in assay [1] and in assay [2] was “inactive” in each case.

`CC(C(O)c1ccccc1)N(C)C/C=C/c1ccccc1` (stereo not drawn): the Potency entry in assay [1] and in assay [2] was “inactive” each time.

In the case of `CC(=O)CCC(C)=O`, the Potency entry in assay [1] and in assay [2] was “inactive” each time.

On to `O=S(=O)(c1ccccc1)c1ccccc1`, for which the Potency entry in assay [1] and in assay [2] was “inactive” throughout.

For `CCCCP(CCCC)CCCC`, the Potency result in assay [1] and in assay [2] was “inactive” each time.

Consider `CCCCCCCCCCCCBr`, for which the Potency result in assay [1] and in assay [2] was “inactive” each time.

On to `COc1ccc(Cc2nccc3cc(OC)c(OC)cc23)cc1OC`, for which the Potency entry in assay [1] and in assay [2] was “inactive” each time.

For `N#CSCc1ccccc1`, the Potency result in assay [1] and in assay [2] was “inactive” in each case.

As to `COP(=O)(NC(C)=O)SC` (stereo not drawn), the Potency result in assay [1] and in assay [2] was “inactive” in each case.

Turning to `CCC(=O)Nc1ccc(Cl)c(Cl)c1`, the Potency entry in assay [1] and in assay [2] was “inactive” in each case.

Regarding `CC(Cc1ccccc1)NCCn1cnc2c1c(=O)n(C)c(=O)n2C` (stereo not drawn), the Potency entry in assay [1] and in assay [2] was “inactive” throughout.

As to `O=C(NC(=O)c1c(F)cccc1F)Nc1cc(Cl)c(OC(F)(F)C(F)F)c(Cl)c1`, the Potency result in assay [1] and in assay [2] was “inactive” throughout.

As for `O=P(O)(O)CN(CP(=O)(O)O)CP(=O)(O)O`, the Potency result in assay [1] and in assay [2] was “inactive” in each case.

For `Nc1ccc([N+](=O)[O-])cc1`, in assay [1], the Potency result is “inactive”. In addition, the Potency in assay [2] is 6.11 µM (active).

For the compound `O=S(=O)(O)C(F)(F)C(F)(F)C(F)(F)C(F)(F)C(F)(F)C(F)(F)F`, the Potency result in assay [1] and in assay [2] was “inactive” in each case.

With `N#CCBr`, the Potency result in assay [1] and in assay [2] was “inactive” throughout.

In the case of `O=c1[nH]c2ccccc2n1C1CCN(CCCC(c2ccc(F)cc2)c2ccc(F)cc2)CC1`, the Potency result in assay [1] and in assay [2] was “inactive” each time.

On to `COc1ccc2c3c1O[C@H]1[C@@H](O)C=C[C@H]4[C@@H](C2)N(C)CC[C@@]341`, for which the Potency result in assay [1] and in assay [2] was “inactive” throughout.

For the compound `CC(C)(C)OOC(=O)c1ccccc1`, the Potency result in assay [1] and in assay [2] was “inactive” in each case.

As for `C=C(C)C#N`, the Potency entry in assay [1] and in assay [2] was “inactive” throughout.

`O=C1CCCN1`: the Potency entry in assay [1] and in assay [2] was “inactive” throughout.

`[N-]=[N+]=CC(=O)OC[C@H](N)C(=O)O`: the Potency entry in assay [1] and in assay [2] was “inactive” in each case.

On to `O=C(CBr)c1ccccc1`, for which the Potency entry in assay [1] and in assay [2] was “inactive” in each case.
